Reference: the supplement of paper PMC6555819

Each sequence was assayed on RXRa DBDmut IVT, anti-RXR (DBD mutation: RXRa K156A/R161A, NR concentration 90 nM) (assay: PBM binding z-score (relative to random genomic background probes); higher = stronger binding; sequences stand for … in GC…GCGATTGACAGCGTAGAATGAAGG).
How it was run: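 Binding z-scores were set against random background probes. The data came from custom Agilent 4×180K protein-binding microarrays carrying double-stranded probes with 34-nt variable regions, incubated 1 h with ligand-free nuclear receptor dimers. Partner-specific antibodies detected binding, and scanned fluorescence was regression-normalized.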
Work on TCTCGGAGGACACAAAGGTCAGAGCTTTCCAGAG yielded a PBM binding z-score of 0.957. In the case of CGTTCAAGGTCAAAGGTCAGTGAAGAGATGACGG, the PBM binding z-score is reported as 4.53. In the case of CCAGACAGGTGAGAAGGTAACTCAGCCTCGATTA, the PBM binding z-score is reported as 0.16. TAGCCTAGGTCATACAGGGGCCAGTATAGAAAGC gave a PBM binding z-score of 1.04. For CCTACTGGGCCATTCAGAGGTCAATGATCATATG, the PBM binding z-score was 0.406. CCTACTGGGCCGTTCAGAGGTCATTGATCATATG gave a PBM binding z-score of 0.516. Work on ATATGTAGGTTATCTGGGGTCATTCAGACTAGGC yielded a PBM binding z-score of 2.58. GATACAGGGTCAGCTACAGGCCAGAGTATGGAAA gave a PBM binding z-score of 1.25. Work on CAAACTAGGTCAAGAGGTCAAAGTTCGCTTCCCG yielded a PBM binding z-score of 3.49. In the case of ATCGAAAGGTCCAAGGTGAGTATACCCACCCGAA, the PBM binding z-score is reported as 0.0908. With ATATGTAGGATAGCTGGGGTCATTCAGACTAGGC the PBM binding z-score was 1.61. With TCGTGTAGGTTACGGGGGCATTCAGGGATGAAGA the PBM binding z-score was 2.75. For CGAACTACGTCATCCAGGACAGTGAATACATTGA, the PBM binding z-score was 0.498. With CGTCAAAGATCAAGGTAACGTAACAGAAAGCAGC the PBM binding z-score was -0.147. With CGAACTAGGTCAAGGACAGTAAATCTCCGCACGC the PBM binding z-score was 1.47. AATACAGGGTCACGAGGCCAGAGTAGGTACGAAT showed a PBM binding z-score of 2.95. In the case of TCTAGTTGGTCACGGAGGACACACACGACGGGTA, the PBM binding z-score is reported as 0.501. Work on CGTCCAAGGTCAGCGGGTCAGTGAAAGCGACGTG yielded a PBM binding z-score of 2.67. ACGCGGAGGACAAAGGTCAGAGCTACGCCAGTGA gave a PBM binding z-score of 0.687. CCTTACGGGTCACGTGGTTATAGCACGACGAGCG gave a PBM binding z-score of 1.32. GGAACGAGGTCATTCGAGTTGATAGCATGGCGAT gave a PBM binding z-score of 4.87. TCTGCTAGGTCATCGATGGTCAGCTAATCTGCTA was tested, and the PBM binding z-score was 1.53. With ACTTAAGGGTCAACGAGGTTATAGCACGCGTATA the PBM binding z-score was 3.8. In the case of AATACAGGGTCATCGTACGCCAGAGTACGCACAG, the PBM binding z-score is reported as 3.46. Work on ATCGAAAGGTCGACCAGGTGAGTATACACCGTTT yielded a PBM binding z-score of 1.3. TTACCAAGGTGAACGGTCGTTGATGCACGCCTTG was tested, and the PBM binding z-score was -0.078. For CCTACTGGGCCAAAAAGGTCATTGATGCCGATAA, the PBM binding z-score was 0.661. AGTCAAAGTTCAGGACGAGGTAACGTTAAGCACG was tested, and the PBM binding z-score was 3. For CGAACTAGGTCATTGACAGGACAATGAATAGTAA, the PBM binding z-score was 2.44. TTACCAAGGTGAAAGGTCGTTGCTGCACGCCTTG gave a PBM binding z-score of 0.854. For GCTAGTTGGTCAGTAAAATGTCACACACCGGTCG, the PBM binding z-score was 0.121. With TAGCCTAGGTCATGCGGGCCAATATAGTGTCGGC the PBM binding z-score was 0.554. CGTCCAAGGTCGAAGGTCAGTGAAGAGATGACGG gave a PBM binding z-score of 1.82. TCTAGTTGGTCACGGAGGGCACACACGACGGGTA was tested, and the PBM binding z-score was 0.575. Work on CCTGCTAGGTCATGGTCAGCGAATCTACAGTATG yielded a PBM binding z-score of 1.92. CCTTACGGGTCACTGACAGGTTATAGCGTTTGGA showed a PBM binding z-score of 1.73. ACTTACGGGTCTACGAGGTTATAGCACGCGTATA was tested, and the PBM binding z-score was 0.937. For ACTCGGATGACAAAGGTCAGAGCTACGCCAGTGA, the PBM binding z-score was 0.624. CCTACTGGGCCACGAAAGGCCATTGATTCAGTGA was tested, and the PBM binding z-score was -0.292. ATCGAAAGGTCGACGAGGTGAGTAAACACCGTTT showed a PBM binding z-score of 0.855.
